Consider 116 molecules from PubChem BioAssay AID624300 (Southern Research Specialized Biocontainment Screening …, 2012).

Structures are written as SMILES. Among all 2,400 compounds or so, about 360 (15%) were called active. Not all results are given here. Results with a measured potency or affinity are listed apart. Unmarked numbers belong to inactive results.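 Rule for the calls: active = viability falls under 70% at one or more tested concentrations, taken as toxicity; inactive = viability stays over 70% at every dose.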

The nature of the assay: viability loss in HeLa cells – cytotoxicity control for MgcRacGAP inhibitor project, dose response (AID 624300).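 Note: 100% = median of untreated control wells on the same plate.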 Particulars: CellTiter-Glo luminescence, 24 h; series mostly up to 100 µM; viability: at the top concentration. In general terms: In ATP-based viability assays light output follows the ATP content of the culture.
Consider `CCOc1cc(/C=N/NC(=O)CCCC(=O)NC2CCCCC2)ccc1O`, for which the “viability” value was 103%. As for `COc1cc(/C=C/C(=O)OCC(=O)N2CCN(S(=O)(=O)c3ccc(C)cc3C)CC2)ccc1O`, the “viability” value is 87.1%. In the case of `CCOc1cc(/C=C2\CN(CC)C/C(=C\c3ccc(O)c(OCC)c3)C2=O)ccc1O`, the “viability” value was 83.4%. `CCN(CC)CCC(=O)N1C/C(=C/c2ccccc2)C(=O)/C(=C\c2ccccc2)C1`: the “viability” value was 87.1%. In the case of `CC(C)c1ccc(CNc2ccc(N3CCOCC3)cc2)cc1`, the “viability” value is 91.4%.

`CC1CCN(S(=O)(=O)c2ccc3c(c2)C(Cl)(Cl)C(=O)N3)CC1`: the “viability” value was 94%.

On to `CCOc1cc(/C=C2\CN(C)C/C(=C\c3ccc(O)c(OCC)c3)C2=O)ccc1O`, for which the “viability” value was 99%. In the case of `CCOc1cc(CNc2ccc3[nH]c(=O)[nH]c3c2)ccc1OCC(=O)NC(C)(C)C` it was 103%; in that of `O=C1CSC(=Nc2ccc(O)cc2)N1`, 119%; in that of `CCN(CC)S(=O)(=O)c1cccc(-c2n[nH]c(=S)n2/N=C/c2ccc(C(=O)OC)cc2)c1`, 90.5%. In the case of `c1cc2c(cc1NC1CCCCCC1)OCO2` it was 109%; in that of `CC(=O)N1CCC(=NNC(=O)c2cc3ccccc3cc2O)CC1`, 102%; in that of `C/C(=N\Nc1ccc([N+](=O)[O-])cc1)c1ccc(N)cc1`, 93.4%.

As to `COc1cccc(NC2=C(C#N)C(=O)NC(c3cccc(OC)c3O)S2)c1` (stereo unspecified), the “viability” value was 99.7%.

On to `COc1ccc(NCc2cc(=O)[nH]c3ccccc23)cc1`, for which the “viability” value is 98.2%. With `Cn1c(=O)c2ccccc2n2c(=S)[nH]nc12`, the “viability” value is 87.6%.

Turning to `CC(OC(=O)CCN=C1NS(=O)(=O)c2ccccc21)C(=O)Nc1ccc(N(C)C)cc1` (stereo unspecified), the “viability” value is 106%. Consider `CCNC(=S)Nc1cc2oc3ccccc3c2cc1OC`, for which the “viability” value was 87.5%. For `COc1cc2c(cc1NC(=S)Nc1cccc3ccccc13)oc1ccccc12`, the “viability” value was 95.5%. In the case of `CC(=O)Nc1ccc(N=Nc2ccc(O)cc2)cc1`, the “viability” value is 111%. For the molecule `CCN(C=NC1=NN(c2cccc(C(F)(F)F)c2)CC1)CC`, the “viability” value was 94.5%. As to `COc1ccc(N2CCN(c3ncccn3)CC2)cc1`, the “viability” value was 103%.

Regarding `Cc1ccc(-n2sc3ccccc3c2=O)cc1`, the “viability” value was 82.2%.

As for `O=C(Cn1sc2ccccc2c1=O)Nc1ccc(F)cc1`, the “viability” value is 91.6%. Take `O=C(Cn1sc2ccccc2c1=O)Nc1ccccc1`: the “viability” value was 94.5%. For the molecule `S=C(NCc1ccco1)NCc1ccco1`, the “viability” value is 108%. With `COc1cc(CN2CCC(C(=O)N3CCCC(C)C3)CC2)cc(Br)c1O` (stereo unspecified), the “viability” value is 97%. Regarding `O=C(NC(=S)Nc1ccc(O)cc1)C1CCCC1`, the “viability” value was 103%.

On to `COc1cc(/C=N/N=C2/SCC(=O)N2c2ccc(O)cc2)ccc1O`, for which the “viability” value was 115%. `CN(C)c1ccc(NC(=O)CCN2C(=O)c3cccc([N+](=O)[O-])c3C2=O)cc1`: the “viability” value is 102%.

Turning to `COc1cccc(Nc2ccc(N3CCCCC3)cc2)c1OC`, the “viability” value is 86.7%. In the case of `C=CCNC(=S)N1CCN(Cc2ccc3c(c2)OCO3)CC1`, the “viability” value is 98.5%.

With `CCOc1ccc(C2NC(=O)C(C#N)=C(S)N2c2ccc(C)cc2)cc1OC` (stereo unspecified), the “viability” value was 98.6%. In the case of `COc1ccc(NC(=O)Nc2ccc(N(C)C)cc2)cc1` it was 99.5%.

For the molecule `CN(CCCCCCN(C)Cc1ccccc1O)Cc1ccccc1O`, the “viability” value is 98.8%. In the case of `CCCc1c(C)[nH]c2ccc(C(=O)O)cc2c1=S` it was 107%; in that of `Nc1nc(Sc2ccc([N+](=O)[O-])c3nonc23)c2[nH]cnc2n1`, 48.2%.

For `CCOC(=O)c1c(/N=C/C2=C(O)CCCC2=O)sc(C)c1C`, the “viability” value was 98.8%. Turning to `O=C(O)c1cccc(-n2sc3ccccc3c2=O)c1`, the “viability” value is 88%.

Consider `Clc1ccccc1-c1nc(/C=N/N2CCOCC2)c2ccccn12`, for which the “viability” value is 97.4%. In the case of `O=C(CN1CCc2ccccc2C1)Nc1ccccc1C(F)(F)F`, the “viability” value was 97.3%. The same measure for `O=C(N/N=C/c1ccc(O)cc1)c1csc2c1CCCC2`: 97.4%; for `Oc1ccc(-c2nccs2)cc1`: 92.6%; for `CCN=c1scc(C)n1/N=C/c1cc(Br)c(O)c(OC)c1`: 90.2%. With `Cc1cc(=O)[nH]c2c(N=Nc3ccc(O)cc3)c(N)nn12`, the “viability” value was 99.6%. The same measure for `CC1(C)CC(=O)C2=C(C1)Nc1ccccc1S2`: 106%; for `COc1cccc(/C=N/n2c(-c3n[nH]c4c3CCC4)n[nH]c2=S)c1O`: 88.5%. Consider `O=C1CCC(C2CCc3cc(O)ccc3C2)C1` (stereo unspecified), for which the “viability” value is 89%. In the case of `CCOc1ccccc1CN1CCC(N2CCOCC2)CC1` it was 91.6%; in that of `CC(C)CC(=O)N1CCN(Cc2cccc([N+](=O)[O-])c2)CC1`, 85.5%; in that of `CCOc1cc(/C=N/NC(=O)CCc2n[nH]c(=O)[nH]c2=O)ccc1O`, 106%. In the case of `S=c1[nH]nc(-c2cccnc2)n1/N=C/c1cccs1`, the “viability” value is 102%. In the case of `COc1ccc(-c2cn[nH]c2-c2ccc(O)cc2O)cc1OC`, the “viability” value was 91.1%.

As to `Oc1ccc(-c2csc(-c3cccnc3)n2)cc1O`, the “viability” value was 95.4%. In the case of `COc1cc2cc(-c3ccc(O)cc3O)nc(C)c2cc1OC` it was 82.8%.

For `COc1ccc(C2NC(=O)C(C#N)=C(S)N2c2ccc(C)cc2)cc1OC` (stereo unspecified), the “viability” value is 104%.

As for `N#CC1(Nc2ccc(-c3ccc(NC4(C#N)CCCC4)cc3)cc2)CCCC1`, the “viability” value is 110%.

For `Nc1ccc(N2CCCCC2)c(Cl)c1`, the “viability” value was 98%. The same measure for `Cc1cccc(NC2=C(C#N)C(=O)NC3(CCCC3)S2)c1`: 98.8%. As for `COC(=O)C1=C(C)N(CC2CCCO2)C(=O)/C1=C\c1ccc(O)cc1` (stereo unspecified), the “viability” value was 102%. Consider `CCOc1cc(/C=C2/N=C(C)C(C(=O)OC)=C2O)ccc1O`, for which the “viability” value was 100%. For the molecule `COc1cc(-c2nc3cnccn3c2Nc2c(C)cccc2C)ccc1O`, the “viability” value is 97.4%. The same measure for `COc1cc(-c2nc3ccccn3c2/N=C/c2cc(OC)c(O)cc2Cl)ccc1O`: 89.2%; for `Cc1ccccc1CN(C)CCc1ccccn1`: 99.2%; for `Cc1nc(S/C(=C\c2ccc(-c3ccc(C(=O)O)c(Cl)c3)o2)C(=O)O)n[nH]1`: 105%. With `Cc1ccc(S(=O)(=O)/N=S(/c2ccccc2)C(C)C)cc1` (stereo unspecified), the “viability” value is 88%. Regarding `Oc1ccc(N=Nc2ccccc2)cc1`, the “viability” value is 98%.

As for `Cc1ccc(S(=O)(=O)Nc2ccc(N(C)C)cc2)cc1`, the “viability” value was 92.1%.

As to `O=C1c2ccccc2C(=O)C1c1ccc(O)cc1`, the “viability” value is 97.7%. Regarding `COc1cc2c(cc1OC)C(c1cc(Br)c(OC)c(OC)c1)CC(=O)N2` (stereo unspecified), the “viability” value was 99%.

Regarding `CN(C)c1ccc(NC(=O)c2cccc(N3C(=O)C4C5C=CC(C5)C4C3=O)c2)cc1` (stereo unspecified), the “viability” value is 105%.

Regarding `CC(C(=O)NC(=O)NC1CCCCC1)N1CCN(c2ccc(O)cc2)CC1` (stereo unspecified), the “viability” value is 101%. On to `COc1ccc(N[C@@H]2CCN3C(=O)c4ccccc4[C@@H]3C[C@H]2O)cc1`, for which the “viability” value is 105%. In the case of `N#CC1=C(S)N(c2ccccc2)C(c2ccc(-c3cccc(Cl)c3)o2)NC1=O` (stereo unspecified), the “viability” value was 97.1%. Take `COc1ccccc1N1CCN(CCCOc2ccc(F)cc2)CC1`: the “viability” value was 87.8%. In the case of `Cc1cccc(-c2n[nH]c(=S)n2/N=C/c2ccco2)c1`, the “viability” value was 101%. As for `COc1ccc(CNc2ccc(N3CCN(C(C)=O)CC3)cc2)cc1OC`, the “viability” value was 94.6%. Turning to `CCOc1cc(CNc2ccc(N3CCOCC3)cc2)cc(Br)c1OCC`, the “viability” value was 99.3%. In the case of `CCOc1cc(CNc2ccc3c(c2)OCCO3)cc(Br)c1OCC(N)=O` it was 101%. As for `COc1cc(CNc2ccc(N3CCOCC3)cc2)cc(Br)c1OC`, the “viability” value is 96.3%.

For the molecule `O=C(Cn1cnc([N+](=O)[O-])n1)N/N=C/c1ccc(O)cc1O`, the “viability” value was 103%. Turning to `O=S(=O)(c1ccccc1)N1N=C(c2ccc(O)cc2)CC1c1ccco1` (stereo unspecified), the “viability” value is 82.5%. In the case of `CN(C)c1ccc(NC(=O)c2ccc3nsnc3c2)cc1`, the “viability” value is 103%.

Take `O=C(c1ccccc1)N1CCN(C2CCCCC2)CC1`: the “viability” value is 99%.

For the molecule `COc1ccc(/C=N/n2c(-c3n[nH]c4c3CCC4)n[nH]c2=S)c(OC)c1OC`, the “viability” value is 113%. Regarding `Nc1n[nH]c(N)c1N=Nc1ccc2c(c1)OCO2`, the “viability” value is 98.6%. In the case of `O=C(CSc1ccc2ccccc2c1)N1CCN(c2ccc(O)cc2)CC1` it was 114%; in that of `Oc1ccc(NC(=S)N=Nc2c(O)[nH]c3ccccc23)cc1`, 87%; in that of `Oc1ccc(NC(=S)Nc2ccc(F)cc2)cc1`, 99.5%. Take `Oc1ccc(N2CCN(Cc3cc4c(cc3Br)OCCO4)CC2)cc1`: the “viability” value was 110%. Regarding `CC1CCN(CC(=O)Nc2ccc(S(=O)(=O)NC3CC3)cc2)CC1`, the “viability” value is 98.4%. With `Cc1ccc(NC(=O)NC(=O)CN2CCN(c3ccc(O)cc3)CC2)c(C)c1`, the “viability” value is 98.6%. `CN(c1ccc(O)cc1)c1nc(-c2cccs2)cs1`: the “viability” value was 82%. Turning to `COc1ccc(CNC(=O)CN(C)Cc2ccc(C(C)(C)C)cc2)cc1`, the “viability” value is 87.3%.

Regarding `CN1CCN(C=NC2=NN(c3cccc(C(F)(F)F)c3)CC2)CC1`, the “viability” value was 89.4%. Take `CCOC(=O)c1[nH]c(=S)n(Cc2ccccc2)c1C(=O)OCC`: the “viability” value is 97.3%. With `CN(C)c1ccc(NC(=O)COC(=O)c2ccc3c(c2)OCO3)cc1`, the “viability” value was 99.3%. As to `COC(=O)C1CCN(C(=O)COC(=O)/C=C/c2ccc(O)c(OC)c2)CC1`, the “viability” value is 99.1%.

For `CSc1nc(/C=C2\C=Nc3ccccc32)c(O)n1C`, the “viability” value is 90.1%. Turning to `CCOC(=O)C1CCCN(C(=S)Nc2ccc(Nc3ccccc3)cc2)C1` (stereo unspecified), the “viability” value was 98.2%.

As for `CN(C)c1ccc(-n2cccc2/C=C/[N+](=O)[O-])cc1`, the “viability” value is 110%.

Take `COc1ccc(-n2cnc(=S)[nH]c2=S)cc1`: the “viability” value is 93%. For `COc1ccc(NC2CCCN(C(=O)c3ccccc3-c3ncc[nH]3)C2)cc1` (stereo unspecified), the “viability” value is 99.3%. On to `CCN1CCN(CCOc2cccc(Cl)c2Cl)CC1`, for which the “viability” value was 98.5%. For the molecule `COc1ccc(NC(=O)c2cc3ccc(O)cc3o/c2=N\O)cc1`, the “viability” value was 101%. The same measure for `Cc1sc2ncnc(Nc3ccc(O)cc3)c2c1C`: 103%. `CCN(CC)S(=O)(=O)c1cccc(C(=O)N/N=C/c2ccc(OC)c(O)c2)c1`: the “viability” value was 106%. For `Cc1c(O)ccc2c3c(c(=O)oc12)CCCC3`, the “viability” value was 98%. `Cc1ccc2c(c1)C(C)CC(C)(C)N2C(=O)CN1CCN(C)CC1` (stereo unspecified): the “viability” value was 98.5%. As for `O=c1c(-c2cccc(Cl)c2)c[nH]n1-c1ccccc1`, the “viability” value was 84.1%.

Turning to `O=c1c(-c2ccccc2Cl)c[nH]n1-c1ccccc1`, the “viability” value is 89.8%. `Cc1ccc(OC(=O)CCC(=O)Nc2ccc(C)c(C)c2)cc1`: the “viability” value was 104%. For `COc1cc(/C=C/C(=O)OCC(=O)NC(=O)NC(C)C)ccc1O`, the “viability” value is 94.6%. On to `COc1ccc(N2CCN(C(=O)CCCn3nnnc3CN3CCOCC3)C(C)C2)cc1` (stereo unspecified), for which the “viability” value is 98.7%.

On to `O=C1/C(=C\c2ccc(O)cc2)SC(=S)N1/N=C/c1ccc(O)cc1`, for which the “viability” value is 88.5%. Take `Cc1cc(O)ccc1N=Cc1c(C(F)(F)F)[nH][nH]c1=O`: the “viability” value is 96.6%.

One may read the viability as a read-out of living cells in per cent, often relative to untreated cells.
